Laboratory results as given in ChEMBL document CHEMBL3988442, “University of Dundee, Small-Polar-MMV Screening Library” (2021).
In all, about 48,000 compounds went through this assay and about 13,000 (27%) showed an effect of 50% or more. This is one part of the list.

Each molecule was assayed on Wolbachia pipientis (assay: Anti-Wolbachia Cell-Based Screen). Conditions: 5 µM.
Assay type: functional
Set-up: scale not given: in the data most compounds retested in dose-response had high values

| Compound | Percent Effect |
| --- | --- |
| COCCNC(=O)[C@@H]1CCO[C@@H]2CCN(c3ccc(C)nn3)C[C@@H]21 | -1.212% |
| CC(C)C(C(=O)N1CCN(c2ccncc2)CC1)n1cncn1 (centres undefined) | -6.945% |
| CC(C)N(C)CCNC(=O)NCc1ccccc1-n1cccn1 | -1.809% |
| CCn1c(CN(C)C)nnc1C1CCN(Cc2cccc(C#N)c2)CC1 | -18.18% |
| Cc1cc(-c2cnc(NCc3ccncc3)nc2C(C)C)on1 | 155.1% |
| Cn1cccc1C(=O)N1CCc2ncnc(N3CCOCC3)c2CC1 | -2.151% |
| CCC1CN(c2cnn(C)c(=O)c2Cl)CCO1 (centres undefined) | 22.68% |
| Nc1nnc(SCC(=O)NCC(O)c2ccccc2)s1 (centres undefined) | 7.273% |
| CNc1cncc(C2CCCN2C(=O)c2ccc3c(c2)OCCO3)n1 (centres undefined) | 121% |
| O=C(O)Cn1ccc(=O)c2ccccc21 | 101.5% |
| CC(C)NS(=O)(=O)c1cc(C(=O)O)cc(-c2ccccc2C#N)c1 | 4.012% |
| Cc1nn(CCn2ccnc2-c2cc3n(n2)CCCNC3)c(C)c1Cl | 1.548% |
| O=C(c1cccc(Cl)c1)C1CCCN(c2nnc(C3CCC3)o2)C1 (centres undefined) | -5.901% |
| Cc1ccccc1-c1cncc(C2CCN(CCO)CC2)n1 | 122.1% |
| CCS(=O)(=O)N1CCC2(CC(=O)N(c3ccc4c(c3)OCO4)C2)C1 (centres undefined) | -0.7388% |
| CC(C)(C)c1ccc2c(c1)CCN2C(=O)c1nc(=O)[nH][nH]1 | 2.994% |
| O=C(O)C(F)(F)F.O=C1CC[C@]2(CC[C@@H](NCc3ccoc3)CC2)N1 | -19.54% |
| O=C(NC[C@]1(O)CN(Cc2ccc(F)cc2)C[C@H]1O)c1ccccn1 | 127.5% |
| CCNc1ncc(C(=O)NC2CCc3ccccc3C2)cn1 (centres undefined) | 2.788% |
| COCCCC1(CO)CCCN(C(=O)c2cnc3c(c2)CCCC3)C1 (centres undefined) | -5.76% |

| Compound | Percent Effect |
| --- | --- |
| CC(C)c1cccc(S(=O)(=O)NCCCN2CCC(O)CC2)c1 | -12.32% |
| Cc1ccc(N2CCCC(NCC(=O)NCC3CC3)C2)nn1 (centres undefined) | 1.938% |
| CC(C)NCc1nc(-c2ccc3c(c2)OCO3)c[nH]1.Cl.Cl | 8.786% |
| CCC1CN(CCC(=O)N(C)C)CCN1CCOC (centres undefined) | -4.079% |
| CC(C)(C)n1ncc2c(=O)n(CC(=O)NCc3ccccc3Cl)cnc21 | 3.164% |
| Cc1ccc(NS(=O)(=O)c2cc3c(c(C(=O)O)c2)OCCO3)c(F)c1 | -7.996% |
| Cc1ccc(-c2noc([C@@H]3C[C@H](NC(=O)CC(C)(C)C)CN3C)n2)cc1 | -9.06% |
| FC(F)(F)C1CN(Cc2cnc3c(-c4ccccc4)cnn3c2)CCO1 (centres undefined) | 27.88% |
| O=C(CCN1CCN(c2ccc3nncn3n2)CC1)NC1CCCC1 | 0.1018% |
| CNC(=O)c1cccc(CCNS(C)(=O)=O)c1 | -1.562% |
| CNC(=O)NC(=O)CN1CCN(c2ccc(C(=O)OC)cc2)CC1C (centres undefined) | 123.3% |
| Cc1ccc(C(=O)N2CCCC(c3[nH]ncc3S(C)(=O)=O)C2)s1 (centres undefined) | 93.28% |
| COc1ncccc1C(=O)N1CCCC1c1c(C)nn(C)c1Cl (centres undefined) | 89.91% |
| CCC(C)Nc1ccc2c(c1)C1(CCOCC1)C(=O)N2c1ccccc1 (centres undefined) | 13.06% |
| O=S(=O)(c1ccccc1)N1CCCC(Cn2cncn2)C1 (centres undefined) | -7.569% |
| Cc1nc2ccccc2nc1CN(C)C1CCCN(c2cccnn2)C1 (centres undefined) | 3.642% |
| CC(C)NC(=O)C(c1ccccc1)N1CCn2c(nnc2C2CC2)C1 (centres undefined) | 0.9151% |
| Cc1ccc2c(c1)C(=O)CC1(CCN(Cc3ccccc3)CC1)O2 | 106.6% |
| NC(=O)c1ccc(CNCC2CCN(CCO)CC2)cc1 | 2.18% |
